In assay [1] the target is Lysosomal acid glucosylceramidase (Homo sapiens) (UniProt P04062). As to the kind of experiment: Glucocerebrosidase-p2 (AID 348; in the data active means potency below about 10 µM; further: potency means the concentration at half of the fitted maximal effect). The conditions noted are these: purified GBA, blue fluorogenic substrate, 40 min. The procedure, abridged:
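Compounds titrated from 0.6 nM upwards against 0.2 nM enzyme in pH 5.9 citric acid/KH2PO4, taurocholate, tween-20; blue fluorogenic substrate 80 uM, 40 min room temperature, stopped and read Ex 365/Em 440 for AC50.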

The nature of assay [2]: AP1 Signaling Pathway (AID 357; active means well fitted curve in either direction with a large enough effect, not every such curve was filed as active;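 further: ME-180 reporter cells stimulated with EGF at its EC50 level; on the % scale 0 is the no-effect control and ±100 the full control effect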). The conditions noted are these: ME-180 AP-1-bla reporter, EGF-induced, beta-lactamase ratio, 5 h; at 7.69 µM (top of the series) unless noted. The procedure, abridged: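 Titration-series screen for positive or negative modulators of EC50 EGF-induced signaling in ME-180 cells carrying an AP-1-driven beta-lactamase reporter. After 5 hours at 37 degrees Celsius, CCF4 460nm/530nm emission ratio gave %Activity; AC50 values derived.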

Assay [3] has as its target Cytochrome P450 1A2 (Homo sapiens) (UniProt P05177). As to the kind of experiment: p450-cyp1a2 (AID 410; calls by dose curve; further: potency means the concentration at half of the fitted maximal effect;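 on activity change, negative = inhibition: -100% = full effect of reference inhibitor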). As to conditions: recombinant CYP1A2, luciferin-ME demethylation, luminescence; series mostly up to 57 µM. The procedure, abridged:
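Inhibition was calculated relative to 57 uM furafylline (full inhibition). The reaction used human CYP1A2 at 20nM with Luciferin-ME at its Km, 100uM, driven by an NADPH-regenerating system for 60 min at room temperature.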

Assay [4] can be described thus: NFAT Signaling Pathway (AID 444; active means well fitted curve in either direction with a large enough effect, not every such curve was filed as active;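 further: carbachol stimulus at about its EC50 of 1 µM final; on the % scale 0 is the no-effect control and ±100 the full control effect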). The conditions noted are these: Jurkat NFAT-bla M1, carbachol, beta-lactamase ratio, 5 h; at 7.69 µM (top of the series) unless noted. The procedure, abridged: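 Read-out: CCF4 FRET ratio (460 nm/530 nm) after 1 h RT dye loading, used for %activity and AC50 from titration series. Cells: Jurkat NFAT-β-lactamase/M1 line, treated with compound plus 1 uM carbachol for 5 h, 37 °C.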

A short description of assay [5]: Stat Signaling Pathway (AID 446; active means well fitted curve in either direction with a large enough effect, not every such curve was filed as active;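 further: ME-180 cervical cancer cells given 40 pM IL-6 alongside compound; SIE-controlled beta-lactamase reporter measured as 460/530 nm FRET emission ratio; on the % scale 0 is the no-effect control and ±100 the full control effect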). The conditions noted are these: ME-180 SIE beta-lactamase reporter, IL-6 stimulated, 5 h; at 7.69 µM (top of the series) unless noted. The procedure, abridged:
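ME-180 SIE-bla cells; overnight plating; cpd + IL-6 40 pM, 5 h, 37 C; LiveBLAzer 2.5 h RT; 460/530 nm emission ratio. Normalized to 300 pM IL-6 and 125 nM JAK inhibitor controls.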

In assay [6] the target is Glucocorticoid receptor (Homo sapiens) (UniProt P04150). As to the kind of experiment: GR-GFP Redistribution (AID 450;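 active means compounds whose dose series gives a full or clear partial fitted curve of increased nuclear translocation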; further: potency means the concentration at half of the fitted maximal effect). As to conditions: U2OS GR-GFP nuclear translocation, laser cytometry, 2 h.
Glucocorticoid receptor (Homo sapiens), sequence (P04150 whole entry, looked up): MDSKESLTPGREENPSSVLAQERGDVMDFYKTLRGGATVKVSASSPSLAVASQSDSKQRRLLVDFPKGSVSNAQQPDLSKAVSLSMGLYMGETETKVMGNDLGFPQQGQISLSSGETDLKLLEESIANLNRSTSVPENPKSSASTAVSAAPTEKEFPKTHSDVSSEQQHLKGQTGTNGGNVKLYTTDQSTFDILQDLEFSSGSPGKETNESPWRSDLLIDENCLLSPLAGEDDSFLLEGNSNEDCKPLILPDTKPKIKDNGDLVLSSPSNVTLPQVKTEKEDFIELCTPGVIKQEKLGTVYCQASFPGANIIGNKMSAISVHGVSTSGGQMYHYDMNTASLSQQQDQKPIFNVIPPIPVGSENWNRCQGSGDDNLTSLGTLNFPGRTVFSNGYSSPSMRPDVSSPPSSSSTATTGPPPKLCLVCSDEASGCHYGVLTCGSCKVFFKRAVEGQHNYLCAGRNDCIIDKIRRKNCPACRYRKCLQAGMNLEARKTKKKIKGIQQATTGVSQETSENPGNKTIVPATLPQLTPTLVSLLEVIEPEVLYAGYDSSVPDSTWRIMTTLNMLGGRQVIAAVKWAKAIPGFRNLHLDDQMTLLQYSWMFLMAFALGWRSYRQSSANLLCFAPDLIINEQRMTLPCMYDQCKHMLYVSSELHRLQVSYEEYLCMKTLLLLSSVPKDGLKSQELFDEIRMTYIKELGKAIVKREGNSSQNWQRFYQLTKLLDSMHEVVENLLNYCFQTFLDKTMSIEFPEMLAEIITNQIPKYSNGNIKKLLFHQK
For assay [7] the target is unchanged. As to the kind of experiment: GR-EFC Redistribution (AID 451; calls by dose curve; further: potency means the concentration at half of the fitted maximal effect). As to conditions: CHO-K1 GR-EFC translocation, beta-gal luminescence, 2 h. The procedure, abridged:
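Translocation of GR-ED fusion to nuclear EA restores b-gal, read by luminescence after 1 h room-temperature detection. Engineered CHO-K1 biosensor cells, 1,000/well, exposed 2 h at 37 C to titrations up to 46 uM final.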

Assay [8] concerns the target Mitogen-activated protein kinase 10 (Mus musculus) (UniProt Q61831). As to the kind of experiment: JNK3 AlphaScreen Assay (AID 530; active means well fitted curve in either direction with a large enough effect, not every such curve was filed as active;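 further: kinase came from lysate of stimulated human HepG2 cells; signal reports phosphorylation of biotinylated GST-cJun 1-79 at Ser73 with 10 µM ATP; on the % scale 0 is the no-effect control and ±100 the full control effect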). As to conditions: JNK3 lysate, c-Jun phosphorylation; series mostly up to 57.1 µM. The procedure, abridged:
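Room-temperature AlphaScreen kinase assay; pre-activated HepG2 lysate as JNK3 source, biotin-GST-cJun(1-79) substrate, 10 uM ATP, compound 15 min preincubation.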
For orientation: Bead proximity is the source of the signal in Alpha formats.

The target in assay [9] is 3',5'-cyclic-AMP phosphodiesterase 4B (Homo sapiens) (UniProt Q07343). As to the kind of experiment: qHTS Assay for Inhibitors of PDE-IV (AID 607; active means well fitted activation curve with a large enough effect in the main read-out, with a control signal flat, not every such curve was filed as active; further: % of control where 0% means no effect). The conditions noted are these: HEK293 ACTOne CNG channel cells, membrane potential fluorescence; series mostly up to 22.9 µM. The procedure, abridged: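 ACTOne HEK293 cells carry a modified cAMP-gated CNG channel and express endogenous PDE4; plated 1000 cells/well, compounds up to 22.9 uM final. Membrane-potential dye fluorescence (ex 535/em 590) was read; parental cells received 10 uM forskolin + 100 uM RO 20-1724.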
3',5'-cyclic-AMP phosphodiesterase 4B (Homo sapiens), sequence (Q07343 whole entry, looked up): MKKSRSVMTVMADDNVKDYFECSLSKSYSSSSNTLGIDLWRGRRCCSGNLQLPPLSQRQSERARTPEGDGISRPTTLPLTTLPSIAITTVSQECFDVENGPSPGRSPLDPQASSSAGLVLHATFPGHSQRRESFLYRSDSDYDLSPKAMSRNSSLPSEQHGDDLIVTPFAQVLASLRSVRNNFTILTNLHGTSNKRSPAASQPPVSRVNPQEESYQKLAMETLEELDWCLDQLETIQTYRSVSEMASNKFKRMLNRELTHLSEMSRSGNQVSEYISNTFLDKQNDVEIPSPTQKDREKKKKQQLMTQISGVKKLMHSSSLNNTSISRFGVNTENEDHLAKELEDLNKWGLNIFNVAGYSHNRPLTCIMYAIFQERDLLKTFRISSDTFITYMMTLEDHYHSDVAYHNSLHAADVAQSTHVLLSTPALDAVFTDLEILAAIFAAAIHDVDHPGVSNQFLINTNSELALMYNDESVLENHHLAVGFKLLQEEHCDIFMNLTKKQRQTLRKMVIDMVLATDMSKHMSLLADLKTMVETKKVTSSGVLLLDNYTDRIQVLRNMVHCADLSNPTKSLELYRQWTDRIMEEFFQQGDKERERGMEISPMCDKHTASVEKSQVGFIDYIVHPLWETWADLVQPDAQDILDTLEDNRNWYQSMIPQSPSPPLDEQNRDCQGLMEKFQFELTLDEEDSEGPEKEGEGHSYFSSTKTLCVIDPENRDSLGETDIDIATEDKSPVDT
(Quantitative high-throughput screening tests each substance at several concentrations.)

Assay [10] concerns the target Cytochrome P450 3A4 (Homo sapiens) (UniProt P08684). As to the kind of experiment: qHTS Assay for Activators of Cytochrome P450 3A4 (AID 885). Further: nearly all actives have a fitted effect of over 65% in size. As to conditions: recombinant CYP3A4, Luciferin-PPXE luminescence, 60 min; series mostly up to 57.1 µM. The procedure, abridged:
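20nM CYP3A4 + 25uM Luciferin-PPXE (=KM), 200mM KPO4; cpd 10 min RT; NADPH regen, 60 min RT; stop w/ detection buffer, 20 min; luminescence. Normalized to 57 uM ketoconazole.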

Assay [11] in a line: qHTS Assay for Lipid Storage Modulators (AID 1519; calls by dose curve). As to conditions: Drosophila S3 cells, BODIPY lipid droplet/cell ratio, laser cytometry, cells loaded with oleic acid; for activity change, negative = inhibition: at 57.5 µM (top of the series). The procedure, abridged:
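Cells seeded at 5,000 per well were treated with compounds over a concentration series and loaded with oleic acid (400 uM, as added). Lipid droplet fluorescence (488 nm excitation, 500-530 nm channel) was read by laser-scanning cytometry and normalized to 20 uM Triacsin C.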

Assay [12] concerns the target Dual specificity protein kinase CLK4 (Homo sapiens) (UniProt Q9HAZ1). As to the kind of experiment: qHTS Assay for Inhibitors of CDC-like Kinase 4 (Kinase-Glo Assay) (AID 1770). Further: nearly all actives have a fitted effect of over 65% in size. Further: potency means the concentration at half of the fitted maximal effect. The conditions noted are these: recombinant Clk4, Kinase-Glo ATP depletion luminescence; series mostly up to 66.7 µM. The procedure, abridged: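 25 nM Clk4 with 100 uM RS repeat peptide and 1 uM ATP (final) in Tris pH7.5, 10 mM MgCl2, 4.5 h at room temperature. Remaining ATP measured by Kinase-Glo luciferase luminescence.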

The target is the same in assay [13]. As to the kind of experiment: qHTS Assay for Inhibitors of CDC-like Kinase 4 (ADP-Glo Assay) (AID 1771). Further: nearly all actives have a fitted effect of over 70% in size. Further: potency means the concentration at half of the fitted maximal effect. As to conditions: recombinant CLK4, ADP-Glo luminescence; series mostly up to 80 µM. The procedure, abridged:
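Kinase reaction: Clk4 at 25 nM, RS repeat peptide substrate at 100 uM, ATP at 1 uM, 1 hr, room temperature. Product ADP detected as luciferase signal via ADP-Glo.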

The target is the same in assay [14]. As to the kind of experiment: qHTS Assay for Inhibitors of CDC-like Kinase 4 (ADP-FP Assay) (AID 1795). Further: nearly all actives have a fitted effect of over 60% in size. Further: potency means the concentration at half of the fitted maximal effect. As to conditions: Transcreener ADP fluorescence polarization; series mostly up to 50 µM. The procedure, abridged:
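Recombinant Clk4 (6.25 nM) phosphorylated 100 uM RS repeat peptide with 1 uM ATP in 25 mM Tris pH 7.5, 10 mM MgCl2, 0.5 mM EGTA, 2.5 mM DTT, 0.01% Triton X-100 for 1 h. ADP was detected by Transcreener ADP2 competitive fluorescence polarization after 30 min at room temperature.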

In assay [15] the target is Ubiquitin carboxyl-terminal hydrolase 1 (Homo sapiens) (UniProt O94782). As to the kind of experiment: Inhibitors of USP1/UAF1: Pilot qHTS (AID 504865).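 Further: rhodamine fluorescence freed from ubiquitin-rhodamine substrate followed over time; top concentration of the series differs between compounds; on the % scale 0 is the no-effect control and ±100 the full control effect; nearly all actives have a fitted effect of over 35% in size.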 As to conditions: purified USP1/UAF1, Ub-rhodamine cleavage fluorescence; series mostly up to 54.9 µM. The procedure, abridged: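 USP1/UAF1 complex at 1 nM preincubated 15 min at room temperature with compound, then Ub-Rho substrate added at 150 nM final. Fluorescence (480/540 nm) read kinetically in 50 mM HEPES pH 7.8, 0.5 mM EDTA, 1 mM TCEP, 0.1 mg/ml BSA, 0.01% Tween-20.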
Ubiquitin carboxyl-terminal hydrolase 1 (Homo sapiens), sequence (O94782 whole entry, looked up): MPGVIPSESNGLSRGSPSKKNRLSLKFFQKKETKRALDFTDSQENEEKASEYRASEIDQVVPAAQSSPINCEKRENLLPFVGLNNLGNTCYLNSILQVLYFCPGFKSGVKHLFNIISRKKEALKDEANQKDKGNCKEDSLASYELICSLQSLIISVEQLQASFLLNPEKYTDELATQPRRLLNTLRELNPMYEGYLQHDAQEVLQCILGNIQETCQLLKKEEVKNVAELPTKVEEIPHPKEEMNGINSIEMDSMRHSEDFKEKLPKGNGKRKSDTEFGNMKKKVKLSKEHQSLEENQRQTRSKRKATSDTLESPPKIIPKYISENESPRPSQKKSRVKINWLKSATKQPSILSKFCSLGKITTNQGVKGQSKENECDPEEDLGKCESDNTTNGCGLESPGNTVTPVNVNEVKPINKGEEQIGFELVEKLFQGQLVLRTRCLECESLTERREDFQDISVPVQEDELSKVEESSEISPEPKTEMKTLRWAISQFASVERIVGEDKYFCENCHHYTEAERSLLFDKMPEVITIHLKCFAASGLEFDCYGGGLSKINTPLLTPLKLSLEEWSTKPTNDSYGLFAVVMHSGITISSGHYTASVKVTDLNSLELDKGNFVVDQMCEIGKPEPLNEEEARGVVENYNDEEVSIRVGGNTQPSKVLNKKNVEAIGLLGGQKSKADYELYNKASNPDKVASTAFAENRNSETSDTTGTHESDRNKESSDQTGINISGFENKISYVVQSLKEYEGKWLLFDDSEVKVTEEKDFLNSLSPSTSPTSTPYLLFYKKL

Assay [16] in a line: Primary qHTS for small molecule stabilizers of the endoplasmic reticulum resident proteome: Secreted ER Calcium Modulated Protein (SERCaMP) assay (AID 1508630). Further: on the % scale 0 is the no-effect control and ±100 the full control effect. The conditions noted are these: SH-SY5Y GLuc-SERCaMP (Gaussia luciferase released on ER calcium loss) secretion, thapsigargin, luminescence; series mostly up to 38.4 µM. The procedure, abridged:
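GLuc-SERCaMP-expressing SH-SY5Y cells, pretreated 16 h with compound, are challenged with thapsigargin to empty ER calcium stores; after 4 h, coelenterazine is added directly to the medium and luminescence is imaged.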

In assay [17] the target is Cytochrome P450 2C19 (Homo sapiens) (UniProt P33261). As to the kind of experiment: qHTS Assay for Inhibitors and Substrates of Cytochrome P450 2C19 (AID 899). Further: nearly all actives have a fitted effect of over 60% in size. Further: potency means the concentration at half of the fitted maximal effect. As to conditions: recombinant CYP2C19, luciferin-H EGE luminescence; series mostly up to 57.1 µM. The procedure, abridged: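 5nM enzyme + 10uM Luciferin-H EGE (=KM), 50mM KPO4; cpd pin-transferred, 10 min 37C; NADPH regen, 60 min 37C; stopped w/ luciferin detection reagent, 20 min; luminescence. Normalized to 57uM ketoconazole (AC100).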
Cytochrome P450 2C19 (Homo sapiens), sequence (P33261 whole entry, looked up): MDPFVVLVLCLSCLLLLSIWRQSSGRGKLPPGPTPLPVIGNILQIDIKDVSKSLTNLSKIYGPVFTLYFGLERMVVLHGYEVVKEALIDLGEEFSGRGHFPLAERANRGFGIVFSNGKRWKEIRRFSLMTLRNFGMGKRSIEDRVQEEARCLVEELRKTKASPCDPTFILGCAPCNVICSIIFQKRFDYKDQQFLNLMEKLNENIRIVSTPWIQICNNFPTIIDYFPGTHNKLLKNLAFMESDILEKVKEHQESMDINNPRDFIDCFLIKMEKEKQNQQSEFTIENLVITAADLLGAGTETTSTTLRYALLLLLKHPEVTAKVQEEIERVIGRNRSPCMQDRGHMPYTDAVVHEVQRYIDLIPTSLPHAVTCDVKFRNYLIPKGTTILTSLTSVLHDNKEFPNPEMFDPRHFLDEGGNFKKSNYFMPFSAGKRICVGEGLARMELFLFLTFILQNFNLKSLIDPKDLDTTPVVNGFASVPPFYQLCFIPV

Assay [18] is described as follows: qHTS Assay for Identification of Small Molecule Agonists for Hypoxia Response Element Signaling Pathway (AID 914; active means well fitted activation curve with a large enough effect in the signal ratio, with a control signal flat, not every such curve was filed as active; the % refers to the signal ratio; further: % of control where 0% means no effect). The conditions noted are these: ME-180 (cervical carcinoma) HRE-bla reporter, beta-lactamase ratio, CoCl2, 17 h; activation: stronger effect = higher value. The procedure, abridged:
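Compounds in a titration series were added to ME-180 reporter cells alongside an EC50 level of CoCl2. After 17 hours, beta-lactamase activity was read as the 460nm/530nm emission ratio of CCF4, giving AC50 values.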

[19] abbreviates: measured here: cell count channel max response.
The mark [20] stands for this setting: measured here: lipid channel max response.

Inconclusive results are not listed. Calls of active or inactive are those of the source. Unless noted, the call rests on the fitted dose curve; in most records, active means well fitted curve in the direction sought with a large enough effect; inconclusive means small, poorly fitted or top-dose-only effect, or another doubt; inactive means no such curve, though single readings can be large; an effect the other way counts as inactive or inconclusive. Where only a bound is given, the exact number is not on record here.

Dual specificity protein kinase CLK4 (Homo sapiens), sequence (Q9HAZ1 whole entry, looked up): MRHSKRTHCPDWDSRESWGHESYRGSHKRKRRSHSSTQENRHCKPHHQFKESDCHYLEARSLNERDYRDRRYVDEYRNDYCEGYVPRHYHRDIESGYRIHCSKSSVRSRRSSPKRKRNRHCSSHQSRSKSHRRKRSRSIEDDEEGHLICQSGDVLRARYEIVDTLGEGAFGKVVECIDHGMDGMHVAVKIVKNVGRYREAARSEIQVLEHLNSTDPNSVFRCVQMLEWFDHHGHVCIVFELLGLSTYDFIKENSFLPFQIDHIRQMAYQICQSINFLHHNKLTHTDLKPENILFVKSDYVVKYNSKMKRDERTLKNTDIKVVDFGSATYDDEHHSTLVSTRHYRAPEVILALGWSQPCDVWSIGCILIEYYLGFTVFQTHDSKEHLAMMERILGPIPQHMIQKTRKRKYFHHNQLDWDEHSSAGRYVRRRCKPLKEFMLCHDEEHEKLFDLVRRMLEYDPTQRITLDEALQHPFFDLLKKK
Lysosomal acid glucosylceramidase (Homo sapiens), sequence (P04062 whole entry, looked up): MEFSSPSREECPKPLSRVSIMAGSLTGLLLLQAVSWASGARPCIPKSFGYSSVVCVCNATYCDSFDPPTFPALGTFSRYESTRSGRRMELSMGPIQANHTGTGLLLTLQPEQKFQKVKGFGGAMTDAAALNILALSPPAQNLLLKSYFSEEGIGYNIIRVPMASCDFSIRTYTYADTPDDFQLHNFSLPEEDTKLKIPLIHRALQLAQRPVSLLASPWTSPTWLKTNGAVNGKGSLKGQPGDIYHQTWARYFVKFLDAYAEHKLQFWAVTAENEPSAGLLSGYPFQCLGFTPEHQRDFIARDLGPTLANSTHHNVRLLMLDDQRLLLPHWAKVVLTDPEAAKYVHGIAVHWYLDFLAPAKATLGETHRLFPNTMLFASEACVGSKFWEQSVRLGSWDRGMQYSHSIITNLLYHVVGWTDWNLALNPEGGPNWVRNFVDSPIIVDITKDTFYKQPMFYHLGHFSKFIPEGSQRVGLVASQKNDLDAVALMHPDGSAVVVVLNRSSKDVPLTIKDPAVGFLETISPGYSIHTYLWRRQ
Cytochrome P450 3A4 (Homo sapiens), sequence (P08684 whole entry, looked up): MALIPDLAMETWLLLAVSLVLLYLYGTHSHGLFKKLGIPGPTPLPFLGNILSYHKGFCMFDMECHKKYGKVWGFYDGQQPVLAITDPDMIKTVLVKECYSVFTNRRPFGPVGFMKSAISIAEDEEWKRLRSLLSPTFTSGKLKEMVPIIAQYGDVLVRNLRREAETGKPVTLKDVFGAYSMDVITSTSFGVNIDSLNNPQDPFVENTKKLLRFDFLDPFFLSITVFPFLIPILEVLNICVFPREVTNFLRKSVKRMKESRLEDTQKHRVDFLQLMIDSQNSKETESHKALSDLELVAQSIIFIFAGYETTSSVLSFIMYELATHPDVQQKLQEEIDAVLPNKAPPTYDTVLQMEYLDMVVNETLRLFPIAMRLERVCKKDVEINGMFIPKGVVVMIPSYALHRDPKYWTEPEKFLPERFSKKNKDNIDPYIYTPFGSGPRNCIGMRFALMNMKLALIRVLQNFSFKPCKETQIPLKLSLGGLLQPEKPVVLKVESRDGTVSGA
Cytochrome P450 1A2 (Homo sapiens), sequence (P05177 whole entry, looked up): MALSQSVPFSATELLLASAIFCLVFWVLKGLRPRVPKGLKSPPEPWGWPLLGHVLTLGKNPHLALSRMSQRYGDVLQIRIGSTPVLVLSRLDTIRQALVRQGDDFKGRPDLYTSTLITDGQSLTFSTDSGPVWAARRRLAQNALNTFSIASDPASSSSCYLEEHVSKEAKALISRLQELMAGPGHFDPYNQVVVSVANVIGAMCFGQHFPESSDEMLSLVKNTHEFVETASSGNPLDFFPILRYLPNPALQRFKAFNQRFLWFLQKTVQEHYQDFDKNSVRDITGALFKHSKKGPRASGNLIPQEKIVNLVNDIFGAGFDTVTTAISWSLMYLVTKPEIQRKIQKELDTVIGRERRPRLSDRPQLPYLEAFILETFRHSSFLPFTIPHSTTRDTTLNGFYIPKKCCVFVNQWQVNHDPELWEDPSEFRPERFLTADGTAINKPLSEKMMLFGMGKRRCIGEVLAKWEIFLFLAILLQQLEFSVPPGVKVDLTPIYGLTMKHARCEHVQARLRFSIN

Regarding `CN(C)C(=O)c1ccc(-c2ccc3ncnc(N(C)C)c3c2)cc1`, the Potency in assay [1] was > 11.4 µM (inactive); in assay [3], 20 µM (active); in [6], > 46 µM (inactive); in [7], > 46 µM (inactive); in assay [12] it was 25.1 µM (active); in assay [13], 28.2 µM (active). The results for the activity change, negative = inhibition in assay [2], in assay [4] and in assay [11] were -20.2% (inactive), 9.63% (inactive) and 4.12% (inactive), respectively. Besides, in [5], the activity, negative = inhibition is -6.55% (inactive). The molecule was called inactive in [8]. Further, the Potency result in [9], in assay [10], in [14], in assay [15] and in [16] was “inactive” throughout. The max response in [11] (setting [19]) was 19.1%; in assay [11] (setting [20]) it was 22.2%.
Regarding `COc1ccc(CNc2ccnc(-c3ccc4c(c3)OCO4)n2)c(OC)c1`, the Potency in assay [1] is > 11.4 µM (inactive); in [3], 1.26 µM (active); in assay [6] it was > 46 µM (inactive); in [7], > 46 µM (inactive); in assay [17], 2.51 µM (active). In addition, the activity change, negative = inhibition is -15% (inactive) in [2], -5.96% (inactive) in assay [4] and 4.67% (inactive) in assay [11]. The activity, negative = inhibition in [5] is -2.09% (inactive). Besides, the molecule was classed as inactive in assay [8]. For the same molecule, the Potency result in [10], in [12], in assay [13], in assay [14], in [15] and in [16] was “inactive” each time. The max response in [11] (setting [19]) is 13.5%; in assay [11] (setting [20]) it was 17.1%.
As to `Cc1noc(C)c1-c1cc(NCc2cccs2)ncn1`, the Potency was > 11.4 µM (inactive) in [1]; 0.794 µM (active) in assay [3]; > 46 µM (inactive) in [6]; > 46 µM (inactive) in [7]; 11.2 µM (active) in assay [12]; 10 µM (active) in assay [13]. For the same molecule, in assay [14], the Potency is 14.1 µM (active). For the same molecule, the activity change, negative = inhibition was 17% (inactive) in assay [2], -7.58% (inactive) in assay [4] and 5.54% (inactive) in [11]. The activity, negative = inhibition in assay [5] was 7.7% (inactive). Further, in [8], the molecule was classed as inactive. In addition, the Potency entry in assay [9], in assay [10], in assay [17], in assay [15] and in assay [16] was “inactive” in each case. Moreover, the max response amounted to 20.5% in [11] (setting [19]) and 27.7% in assay [11] (setting [20]).
`COCCn1c(=O)cnc2cnc(Oc3ccccc3)nc21`: the Potency in assay [1] is > 11.4 µM (inactive); in assay [3] it was 15.8 µM (active); in [6], > 9.22 µM (inactive); in assay [7], > 46 µM (inactive). Also, the activity change, negative = inhibition in assay [2] was -14.7% (inactive); in assay [4], -0.802% (inactive); in assay [11], 3.04% (inactive). Besides, the activity, negative = inhibition in assay [5] was -13.1% (inactive). Also, the result in [8] was inactive. In addition, the Potency result in assay [9], in assay [10], in [12], in assay [13], in assay [14] and in assay [15] was “inactive” each time. Also, the Potency entry in [16] was “inactive”. In addition, the activation in assay [18] was 10.1% (inactive). Further, the results for the max response in [11] (setting [19]) and in assay [11] (setting [20]) were 12% and 12.6%, respectively.
`COCCNc1ncnc2ccc(-c3ccc(C(=O)N(C)C)cc3)cc12`: the Potency is > 11.4 µM (inactive) in [1], > 46 µM (inactive) in [6] and > 46 µM (inactive) in [7]. Besides, the activity change, negative = inhibition is -7.19% (inactive) in assay [2], 11.8% (inactive) in assay [4] and -0.0247% (inactive) in assay [11]. For the same molecule, the Potency entry in [3], in [9], in assay [10], in assay [12], in assay [13] and in assay [14] was “inactive” throughout. The Potency entry in [15] and in assay [16] was “inactive” in each case. In addition, the activity, negative = inhibition in assay [5] is 0.699% (inactive). Further, the result in [8] was inactive. The max response was determined as 4.77% in assay [11] (setting [19]) and 3.74% in assay [11] (setting [20]).

The values above are taken from PubChem BioAssay (NCATS).
